Measured values published in PubChem BioAssay (Tox21).
Inconclusive results are not listed. Activity calls are given as the source filed them. Calls follow the shape of the dose curve; as a rule, active = well fitted curve in the direction sought with a large enough effect in the repeat runs; inconclusive = weak or mixed curves; inactive = no such curve, though single readings can be large; an effect the other way counts as inactive or inconclusive.

Legend:
[1] = A CellTox Green Cytotoxicity Assay to monitor cytotoxicity in HepG2 cells - 16 hour (AID 1224876); also: nearly all actives have a fitted effect of over 45% in size
Procedure, shortened: (§1)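 HepG2, 600 cells/well premixed w/ CellTox Green; 5 h settle, 37 C/5% CO2; pintool cpd add (DMSO); 37 C, 40 h; fluorescence read at 0, 8, 16, 24, 32, 40 h.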

[2] = qHTS RealTime-Glo MT Cell Viability Assay in HepG2 cells - 32 hour (AID 1224877); also: nearly all actives have a fitted effect of over 55% in size
Procedure, shortened: (§2)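 qHTS, HepG2, 600 cells/well, RealTime-Glo (NanoLuc + prosubstrate) added with cells; 5 h preincubation; DMSO compound addition; 37 C; luminescence at 0/8/16/24/32/40 h.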

[3] = A CellTox Green Cytotoxicity Assay to monitor cytotoxicity in HepG2 cells - 24 hour (AID 1224878); also: nearly all actives have a fitted effect of over 45% in size
Procedure, shortened: as §1

[4] = A CellTox Green Cytotoxicity Assay to monitor cytotoxicity in HepG2 cells - 40 hour (AID 1224879); also: nearly all actives have a fitted effect of over 40% in size
Procedure, shortened: as §1

[5] = A CellTox Green Cytotoxicity Assay to monitor cytotoxicity in HEK293 cells - 32 hour (AID 1224881); also: nearly all actives have a fitted effect of over 40% in size
Procedure, shortened: (§3)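 Read-out: fluorescence of a cell-impermeant cyanine dye staining DNA of dead cells, proportional to cytotoxicity. HEK293, 600 cells/well with reagent, compound (23 nL DMSO) added after 5 h; reads at 0, 8, 16, 24, 32, 40 h.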

[6] = A CellTox Green Cytotoxicity Assay to monitor cytotoxicity in HepG2 cells - 0 hour (AID 1224882); also: nearly all actives have a fitted effect of over 35% in size
Procedure, shortened: as §1

[7] = A CellTox Green Cytotoxicity Assay to monitor cytotoxicity in HepG2 cells - 32 hour (AID 1224883); also: nearly all actives have a fitted effect of over 50% in size
Procedure, shortened: as §1

[8] = A CellTox Green Cytotoxicity Assay to monitor cytotoxicity in HEK293 cells - 8 hour (AID 1224884); also: nearly all actives have a fitted effect of over 35% in size
Procedure, shortened: as §3

[9] = qHTS RealTime-Glo MT Cell Viability Assay in HepG2 cells - 16 hour (AID 1224885); also: nearly all actives have a fitted effect of over 50% in size
Procedure, shortened: as §2

[10] = qHTS RealTime-Glo MT Cell Viability Assay in HEK293 cells - 0 hour (AID 1224880); also: top concentration of the series differs between compounds; nearly all actives have a fitted effect of over 45% in size
Procedure, shortened: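 Luminescence readout at each listed time point; HEK293, 600 cells/well, RealTime-Glo MT reagent added with cells; compounds pinned (23 nL in DMSO) after 5 h at 37 C; continuous culture at 37 C.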

Measured: Potency

COc1cc2c(cc1OC)CN(C(=O)[C@H](C)N[C@@H](CCc1ccccc1)C(=O)O)[C@H](C(=O)O)C2
not listed: [10]
inactive: all other assays above

O=C(NCN1CCOCC1)c1cnccn1
not listed: [2]
inactive: all other assays above

C/C=C(\C)C(C)=O
not listed: [10]
inactive: all other assays above

CC(=O)CCC1=C(C)CCCC1(C)C
inactive: [2] | [10] | [5] | [6] | [8] | [9]

CC1=NN(c2ccc(S(=O)(=O)O)cc2)C(=O)C1
not listed: [2] | [6]
inactive: all other assays above

CCCCCCCCCCCCCCC(=O)NC(CO)CCCCCCCCCCCCCC (stereo unspecified)
not listed: [2] | [6]
inactive: all other assays above

C=CCCCCCCCCC(=O)OCCCC
inactive: [1] | [10] | [5] | [6] | [8] | [9]

Cc1ccc(N)cc1S(=O)(=O)O
not listed: [2]
inactive: all other assays above

O=C(O)c1cc2ccccc2nc1C(=O)O
not listed: [2]
inactive: all other assays above

Cn1c(=O)c2c(ncn2CCO)n(C)c1=O
inactive: [2] | [10] | [5] | [8] | [9]

CC1c2ccccc2CN1NC(=O)c1ccc(Cl)c(S(N)(=O)=O)c1 (stereo unspecified)
not listed: [2]
inactive: all other assays above

O=C(O)CONC(=O)c1ccccc1
not listed: [2]
inactive: all other assays above
